Compound activity: PubChem, Sanford-Burnham Center for Chemical Genomics
Compounds with a hit are over-represented: about 2.6% of the library has one in this group of screens.
PABP FP inh = PABP-poly(A) binding inhibition. AID 2014. P11940. hit rate 1% among 290,000. PABP-poly(A) RNA binding, fluorescence polarization. calls only at 35 µM;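 further: calls also rest on retests at 20 µM and on dose response follow-up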
eIF4H inh = inhibitors of RNA binding by human eIF4H; inhibition, % at 35 µM; eIF4H fluorescence polarization binding assay; AID 2012; hit rate 0.94% among 290,000;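 further: calls also rest on retests at 20 µM and on dose response follow-up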
APOBEC3G inh = APOBEC3G (human) deaminase inhibition; Q9HC16; recombinant A3G, ssDNA deamination FAM/TAMRA fluorescence; inhibition, % at 20 µM; hit rate 0.28% among 330,000; AID 493012;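 active means inhibition of at least 40% at 20 µM, with no more than 30% in the related APOBEC3A deaminase screen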;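 further: plate controls were DMSO wells with A3G for no effect and wells lacking A3G enzyme for full effect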
PHOSPHO1 block = blocks human PHOSPHO1 phosphatase activity | Q8TCT1 | recombinant PHOSPHO1, absorbance phosphatase assay | inhibition, % at 13.3 µM | hit rate 1.1% among 290,000 | AID 1565; in the data active means inhibition above about 60%
MLLE-PAM2 inh = inhibitors of microRNA-mediated deadenylation, human PABP1 MLLE binding; P11940; GST-MLLE / FITC-PAM2 fluorescence polarization; hit rate 0.36% among 360,000; inhibition, % at 20 µM; in the data active means inhibition above about 35%, passing the limit was not always enough;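 further: plate controls were DMSO wells with GST-MLLE for no effect and wells lacking GST-MLLE protein for full effect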
APOBEC3A inh = inhibitors of human APOBEC3A DNA deaminase; hit rate 0.41% among 330,000; inhibition, % at 20 µM; recombinant A3A, FAM/TAMRA ssDNA deamination fluorescence; AID 493011;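 active means at least 40% inhibition at 20 µM here, with at most 30% in a related deaminase screen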;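 further: plate controls were A3A with DMSO for no effect and wells lacking A3A enzyme for full effect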
Numbers without * were called inactive; i = inactive; ? = inconclusive; nt = no result shown; + = active, no number. Unless noted, how the calls were made is not given here.

SMILES	PABP FP inh	eIF4H inh	APOBEC3G inh	PHOSPHO1 block	MLLE-PAM2 inh	APOBEC3A inh
C=CCN(CC=C)C(=S)NC(=O)c1ccc(OC)c(Br)c1	i	3	-4	7	44*	-3
Cc1cc(Cl)ccc1-n1c(-c2cccnc2)n[nH]c1=S	i	-4	28	78*	-18	-1
CCCNC(=O)OC[C@H]1O[C@H](CCO/N=C/C[C@@H]2C=C[C@H](OC(C)=O)[C@@H](COC(C)=O)O2)C=C[C@@H]1Oc1ccc(OC)cc1	i	2	-4	1	nt	-1
CC(C)COC(=O)C(C#N)c1nc2ccccc2nc1N1CCN(Cc2ccccc2)CC1 (stereo unspecified)	+	44*	0	3	7	3
COc1cccc(OCc2nc3c4cnn(-c5ccccc5)c4ncn3n2)c1	i	-5	-5	-1	-5	4
CC(=O)N1CCc2cc(S(=O)(=O)NCC(=O)NCc3ccccc3Cl)ccc21	i	-19	-6	65*	24	-5
CCOc1ccc(NC(=O)N2CCC(NC(=O)C(Cc3ccccc3OC)NC(C)=O)CC2)cc1 (stereo unspecified)	i	-10	-11	28	-3	-1
O=C(CSc1nnc2c(n1)[nH]c1ccccc12)Nc1ccc2c(c1)OCO2	i	10	3	78*	37*	3
Cn1c(COc2ccc(F)cc2)nnc1SCC(=O)NC1CC1	i	6	15	41	-9	0
CC(OC(=O)CSc1ccc([N+](=O)[O-])cc1)C(=O)NC1CC1 (stereo unspecified)	nt	nt	-4	nt	42*	1
Cc1ccccc1-n1c(-c2ccc(Br)o2)n[nH]c1=S	nt	nt	27	nt	-3	-1
CCOc1ccc(S(=O)(=O)Nc2cc(Sc3ncn[nH]3)c3oc(=O)sc3c2)cc1	i	11	5	103*	nt	-4
COC(=O)c1cc(C)nc2c1c(C)nn2-c1ccccc1	nt	nt	-2	nt	2	-2
CC1(C)CC(N2CCN(Cc3ccccc3)CC2)=CC(=[N+]2CCCCC2)C1	i	8	15	34	-105	32
C=CCN1C(=O)/C(=C/c2ccc(O)cc2)S/C1=N/c1nccs1	i	-8	-34	11	-99	-27
Cc1cc(C)n2nc(SCc3cc(=O)oc4ccc5ccccc5c34)nc2n1	i	29	-3	51	40*	2
COc1ccc(OC)c(-c2cc(C(=O)N/N=C(\C)c3cccnc3)c3ccccc3n2)c1	i	-3	-6	6	-2	7
O=C(CSc1nc(O)c(Cc2ccccc2)c(=O)[nH]1)Nc1nnc(SCc2ccccc2)s1	i	1	1	8	37*	1
NC(=O)CSc1nc2scc(-c3ccco3)c2c(=O)n1-c1ccccc1	+	67*	2	28	-16	3
CC(C)Cc1ccc(-c2cc3nc(NCCCn4ccnc4)ccn3n2)cc1	nt	nt	nt	nt	-15	nt
Cc1nnc2ccc(-c3ccc(NC(=O)c4ccco4)cc3)nn12	i	74*	11	-2	-11	11
O=C1/C(=C/c2ccc(N3CCCC3)cc2)NC(=S)N1C1CC1	i	126	-48	102*	118	-20
O=C(NC(=S)N1CCN(Cc2ccc3c(c2)OCO3)CC1)c1cccc(Br)c1	+	+	-5	-13	8	-3
COc1ccc(NC(=S)N/N=C/c2ccc(F)cc2)cc1OC	i	-6	1	5	45*	-1
O=C1N/C(=C/c2ccco2)C(=O)N1Cc1ccccc1F	+	96*	7	11	7	5
SMILES	PABP FP inh	eIF4H inh	APOBEC3G inh	PHOSPHO1 block	MLLE-PAM2 inh	APOBEC3A inh
Cc1ccc(C(=O)Sc2cccccc2=O)cc1	i	43	5	15	50*	4
COc1ccc(N2C3=C(CC4=C2CCCC4=O)C(=O)CCC3)cc1	+	105*	21	9	79*	8
COC(=O)C(C)Sc1ccc2nnc(-c3ccc(F)cc3)n2n1 (stereo unspecified)	i	4	-6	65*	-7	4
CCOC(=O)CC(=O)CSc1ccc2nnc(-c3cccc(F)c3)n2n1	i	14	-4	44	10	1
CCOC(=O)C1=C(c2ccccc2)N=c2s/c(=C\c3cc(OC)c(OC)c(OC)c3)c(=O)n2C1c1cccs1 (stereo unspecified)	+	?	0	-1	-7	2
C[C@@H]1CN(C(=O)c2cc(COc3cccc(C(F)(F)F)c3)on2)C[C@H](C)O1	i	3	-1	-11	1	-2
NC(=S)c1cnn2c(-c3cccc(C(F)(F)F)c3)ccnc12	i	-4	-1	18	38*	-1
S=c1[nH]nc(-c2ccc(Cl)cc2Cl)n1-c1ccc(Cl)cc1	i	-4	22	-125	-45	-9
COc1ccc(-n2c(SC3CCOC3=O)nc3ccccc3c2=O)cc1Cl (stereo unspecified)	i	3	-7	28	5	2
O=C1CCCC2=C1C(c1ccco1)Nc1ccc(C(=O)c3ccccc3)cc1N2 (stereo unspecified)	+	82*	25	24	-2	24
O=C(NNC(=O)c1ccccc1-n1cccc1)c1cccnc1	nt	nt	nt	nt	-13	nt
CN(CC(=O)Nc1cccc(F)c1)C(=O)c1ccccc1Sc1ccccc1C#N	nt	nt	-5	nt	5	-1
Cc1nnc(SCC(=O)NCc2ccco2)[nH]c1=O	+	57*	3	32	13	31
COc1ccccc1NC(=O)CNC(c1ccccc1)c1ccccc1	i	-2	-9	39	4	-1
Cc1c(OC(C)C(=O)NCC2CCC(C(=O)O)CC2)ccc2c3c(c(=O)oc12)CCCC3 (stereo unspecified)	i	0	-2	20	4	-4
CCCc1c(C)[nH]c2ccc(C(=O)O)cc2c1=S	+	56*	nt	23	17	nt
CCOC(=O)c1cc(=O)n2nc(-c3ccc(C)cc3)nc2s1	i	-15	-5	75*	-9	-2
N#CCSc1nc2ccccc2c(=O)n1CC1CCCC1	i	5	-3	26	-6	0
COc1ccc(-n2c(SCC(=O)N/N=C/c3ccccc3OCC(=O)O)nc3ccccc3c2=O)cc1	i	12	1	42	23	10
Nc1nnc(CC(=O)N/N=C/c2ccc(-c3cccc(C(=O)O)c3)o2)s1	i	76*	-2	23	0	20
S=C(NCc1ccccc1)Nc1cccc(Cl)c1	i	-6	-4	-5	-12	-1
O=C(O)C1CCCCC1C(=O)Nc1nc(-c2ccc(Cl)s2)cs1 (stereo unspecified)	+	76*	7	16	26	16
O=C(Nc1ccc2c(c1)nc1n2CCN(C2CCCCC2)C1)c1ccco1	i	94*	nt	-77	-29	nt
CCOc1ccc(S(=O)(=O)NCCC(=O)N(CC)CC(=O)Nc2c(F)cccc2F)cc1	nt	nt	-6	nt	-1	-4
Cc1ccc(Nc2nc(N)c3ccccc3n2)cc1C	i	-6	33	24	1	2
Cc1cc(C)cc(NC(=O)CCC(=O)Nc2nnc(C(C)C)s2)c1	i	-13	-2	38	3	-1
CSc1nsc(SCC(=O)NCc2ccc(C)cc2)n1	i	-3	-10	nt	6	-5
